# Laboratory results taken from PubChem BioAssay AID1159580 (chemical genetic matrix, 2015).
# Screen size: about 5,500 compounds; about 2,000 (36%) were called active. Roughly 18% stayed inconclusive and do not appear here. This is one part of the list. Unmarked numbers belong to inactive results. Rule as the data show it: active = normalized growth mostly below about 0.91 (no sharp cut-off); inconclusive = no clear call, values can overlap the other calls; inactive = mostly above about 0.92.
# Assay: chemical genetic growth profiling, strain panel (AID 1159580);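 also: tested at 20 µM; growth read once vehicle control cultures reached saturation at 30 °C; 1 = growth at the plate median or of vehicle wells; lower values mean less growth of the strain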
# Details: S. cerevisiae deletion strains, growth OD
compound,measurement,setting,value
C=C1CCC2C(CC2(C)C)C(=C)CC/C1=N\O (stereo not drawn),normalized growth,"locus YAL013W, strain DEP1, hits give low values",1
same,normalized growth,"locus YAL021C, strain ccr4, hits give low values",1.04
same,normalized growth,"locus YAL026C, strain drs2, hits give low values",1.01
same,normalized growth,"locus YAL030W, strain snc1, hits give low values",1
same,normalized growth,"locus YBL061C, strain skt5, hits give low values",0.999
same,normalized growth,"locus YBR009C, strain hhf1, hits give low values",0.99
same,normalized growth,"locus YBR021W, strain FUR4, hits give low values",0.89
same,normalized growth,"locus YBR023C, strain chs3, hits give low values",1.01
same,normalized growth,"locus YBR171W, strain sec66, hits give low values",0.993
same,normalized growth,"locus YBR229C, strain ROT2, hits give low values",1.02
same,normalized growth,"locus YBR231C, strain swc5, hits give low values",1.01
same,normalized growth,"locus YBR279W, strain paf1, hits give low values",1.01
same,normalized growth,"locus YCL011C, strain gbp2, hits give low values",0.997
same,normalized growth,"locus YCL016C, strain dcc1, hits give low values",0.994
same,normalized growth,"locus YCL029C, strain bik1, hits give low values",0.983
same,normalized growth,"locus YCL061C, strain MRC1, hits give low values",0.992
same,normalized growth,"locus YCL069W, strain vba3, hits give low values",1.01
same,normalized growth,"locus YCR088W, strain abp1, hits give low values",1
same,normalized growth,"locus YDL005C, strain med2, hits give low values",0.994
same,normalized growth,"locus YDL035C, strain GPR1, hits give low values",0.87
same,normalized growth,"locus YDL040C, strain nat1, hits give low values",0.998
same,normalized growth,"locus YDL074C, strain BRE1, hits give low values",0.82
same,normalized growth,"locus YDL101C, strain DUN1, hits give low values",0.986
same,normalized growth,"locus YDL134C, strain PPH21, hits give low values",1.01
same,normalized growth,"locus YDL185W, strain tfp1, hits give low values",0.978
same,normalized growth,"locus YDL192W, strain arf1, hits give low values",0.884 (active)
same,normalized growth,"locus YDR001C, strain nth1, hits give low values",1
same,normalized growth,"locus YDR069C, strain doa4, hits give low values",0.995
same,normalized growth,"locus YDR101C, strain arx1, hits give low values",0.947
same,normalized growth,"locus YDR137W, strain rgp1, hits give low values",0.949
same,normalized growth,"locus YDR150W, strain NUM1, hits give low values",1.03
same,normalized growth,"locus YDR159W, strain sac3, hits give low values",0.977
same,normalized growth,"locus YDR162C, strain NBP2, hits give low values",0.735 (active)
same,normalized growth,"locus YDR195W, strain ref2",1.01
same,normalized growth,"locus YDR297W, strain sur2, hits give low values",1.01
same,normalized growth,"locus YDR318W, strain mcm21, hits give low values",0.911 (active)
same,normalized growth,"locus YDR334W, strain swr1, hits give low values",1
same,normalized growth,"locus YDR335W, strain msn5, hits give low values",1
same,normalized growth,"locus YDR388W, hits give low values",0.964
same,normalized growth,"locus YDR392W, strain spt3, hits give low values",0.839
same,normalized growth,"locus YDR502C, strain sam2, hits give low values",0.927
same,normalized growth,"locus YEL003W, strain gim4, hits give low values",1
same,normalized growth,"locus YEL037C, strain rad23, hits give low values",0.993
same,normalized growth,"locus YEL061C, strain CIN8 (second series), hits give low values",1.01
same,normalized growth,"locus YEL061C, strain CIN8, hits give low values",1.01
same,normalized growth,"locus YER015W, strain faa2, hits give low values",1.01
same,normalized growth,"locus YER016W, strain bim1, hits give low values",1
same,normalized growth,"locus YER110C, hits give low values",1.02
same,normalized growth,"locus YER111C, strain swi4, hits give low values",1
same,normalized growth,"locus YER155C, strain BEM2 (second series), hits give low values",1
same,normalized growth,"locus YER155C, strain BEM2, hits give low values",0.992
same,normalized growth,"locus YER167W, strain BCK2, hits give low values",0.915
same,normalized growth,"locus YFR010W, strain ubp6, hits give low values",1
same,normalized growth,"locus YGL078C, strain dbp3, hits give low values",0.922 (active)
same,normalized growth,"locus YGL086W, strain mad1, hits give low values",0.923 (active)
same,normalized growth,"locus YGL167C, strain pmr1, hits give low values",0.996
same,normalized growth,"locus YGL173C, strain kem1, hits give low values",1
same,normalized growth,"locus YGL227W, strain vid30, hits give low values",1
same,normalized growth,"locus YGL240W, strain doc1, hits give low values",1
same,normalized growth,"locus YGL248W, strain PDE1, hits give low values",1.02
same,normalized growth,"locus YGL253W, strain hxk2, hits give low values",1
same,normalized growth,"locus YGR078C, strain PAC10, hits give low values",0.954
same,normalized growth,"locus YGR135W, strain pre9, hits give low values",0.924
same,normalized growth,"locus YGR229C, strain SMI1, hits give low values",0.738 (active)
same,normalized growth,"locus YGR252W, strain gcn5, hits give low values",0.799
same,normalized growth,"locus YHR013C, strain ard1, hits give low values",1.04
same,normalized growth,"locus YHR027C, strain rpn1, hits give low values",0.999
same,normalized growth,"locus YHR030C, strain SLT2, hits give low values",0.983
same,normalized growth,"locus YHR079C, strain IRE1 (second series), hits give low values",0.962
same,normalized growth,"locus YHR094C, strain hxt1, hits give low values",0.998
same,normalized growth,"locus YHR129C, strain ARP1, hits give low values",0.992
same,normalized growth,"locus YHR142W, strain chs7, hits give low values",1
same,normalized growth,"locus YHR200W, strain rpn10, hits give low values",0.971
same,normalized growth,"locus YIL066C, strain RNR3, hits give low values",0.908
same,normalized growth,"locus YIL073C, strain SPO22, hits give low values",1.08
same,normalized growth,"locus YIL125W, strain kgd1, hits give low values",0.993
same,normalized growth,"locus YIR030C, strain dcg1, hits give low values",0.993
same,normalized growth,"locus YJL092W, strain hpr5, hits give low values",0.996
same,normalized growth,"locus YJL095W, strain BCK1 (second series), hits give low values",1
same,normalized growth,"locus YJL095W, strain BCK1, hits give low values",0.843
same,normalized growth,"locus YJL115W, strain asf1, hits give low values",0.998
same,normalized growth,"locus YJL129C, strain trk1, hits give low values",0.994
same,normalized growth,"locus YJL134W, strain LCB3, hits give low values",1.01
same,normalized growth,"locus YJL154C, strain vps35, hits give low values",1
same,normalized growth,"locus YJL164C, strain tpk1, hits give low values",1
same,normalized growth,"locus YJL166W, strain qcr8, hits give low values",1.01
same,normalized growth,"locus YJL168C, strain set2, hits give low values",0.998
same,normalized growth,"locus YJL187C, strain SWE1 (second series), hits give low values",0.973
